Assay results published in PMC7862700, “An all-to-all approach to the identification of sequence-specific readers for epigenetic DNA modifications on cytosine”.

How the values were obtained:
Experiment in all cases: DAPPL (digital affinity profiling via proximity ligation, sequencing); 10 mM Tris-HCl pH 7.5, 50 mM NaCl, 1 mM DTT, 4% glycerol, room temperature, 30 min; GST-TFs on glutathione beads, 16-mer random dsDNA library, 0.1% formaldehyde crosslink after washing; high values mean tight binding
FEV = target: T1, FEV (Homo sapiens, UniProt Q99581 1-238); conditions: protein: recombinant; tags: N-terminal GST; dsDNA, one strand shown
T1 sequence: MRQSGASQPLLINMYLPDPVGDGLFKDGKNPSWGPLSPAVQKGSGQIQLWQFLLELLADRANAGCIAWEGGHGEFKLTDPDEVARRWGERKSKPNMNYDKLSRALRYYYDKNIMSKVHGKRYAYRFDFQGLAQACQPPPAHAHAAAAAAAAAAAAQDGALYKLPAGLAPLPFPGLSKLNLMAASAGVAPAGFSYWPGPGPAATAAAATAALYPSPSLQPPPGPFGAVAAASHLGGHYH
Outline: (§1)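 Binding signal is defined as a hexamer's read frequency for one factor over its frequency for the tag-only sample. To obtain reads, GST-fused human transcription factors were expressed in yeast, captured on glutathione beads, barcoded with DNA and pooled with that sample. Pools met 200 nmole of a 16-mer random double-stranded DNA library in Tris/NaCl/DTT/glycerol buffer for 30 min at room temperature before washing, 0.1% formaldehyde crosslinking, proximity ligation (BsaI/T4 ligase, 1 h, 37 °C), PCR and Illumina NextSeq500 sequencing.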

ETV5 = ETV5 (Homo sapiens, UniProt P41161 1-510); conditions: protein: recombinant; tags: N-terminal GST; dsDNA, one strand shown
Outline: as §1

HSF1 = HSF1 (Homo sapiens, UniProt Q00613 1-529); conditions: protein: recombinant; tags: N-terminal GST; chain copies: 3; dsDNA, one strand shown
Outline: as §1

SPIC = target: T2, SPIC (Homo sapiens, UniProt Q8N5J4 1-248); conditions: protein: recombinant; tags: N-terminal GST; dsDNA, one strand shown
T2 sequence: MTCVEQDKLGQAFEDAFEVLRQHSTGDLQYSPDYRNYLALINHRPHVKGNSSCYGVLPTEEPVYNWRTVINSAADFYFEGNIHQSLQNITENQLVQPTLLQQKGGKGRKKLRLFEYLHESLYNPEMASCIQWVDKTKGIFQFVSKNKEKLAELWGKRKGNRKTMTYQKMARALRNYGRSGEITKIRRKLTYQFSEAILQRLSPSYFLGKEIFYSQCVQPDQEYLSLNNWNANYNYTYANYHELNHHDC
Outline: as §1

ELF4 = ELF4 (Homo sapiens, UniProt Q99607 1-663); conditions: protein: recombinant; tags: N-terminal GST; dsDNA, one strand shown
Outline: as §1

ELK4 = target: T3, ELK4 (Homo sapiens, UniProt P28324-2 1-405); conditions: protein: recombinant; tags: N-terminal GST; dsDNA, one strand shown
T3 sequence: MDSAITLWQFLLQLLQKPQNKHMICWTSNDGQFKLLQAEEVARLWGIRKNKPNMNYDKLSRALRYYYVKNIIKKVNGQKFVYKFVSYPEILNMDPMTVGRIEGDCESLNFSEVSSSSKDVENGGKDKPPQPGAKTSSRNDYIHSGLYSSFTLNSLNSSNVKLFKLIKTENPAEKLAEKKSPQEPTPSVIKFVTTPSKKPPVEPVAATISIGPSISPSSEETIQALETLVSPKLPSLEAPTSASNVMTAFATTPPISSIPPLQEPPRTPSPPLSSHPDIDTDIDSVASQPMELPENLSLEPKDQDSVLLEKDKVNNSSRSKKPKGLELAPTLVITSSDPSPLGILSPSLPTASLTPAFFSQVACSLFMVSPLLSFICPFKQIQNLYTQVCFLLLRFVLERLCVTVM
Outline: as §1

ETV2 = target: T4, ETV2 (Homo sapiens, UniProt O00321 1-342); conditions: protein: recombinant; tags: N-terminal GST; dsDNA, one strand shown
T4 sequence: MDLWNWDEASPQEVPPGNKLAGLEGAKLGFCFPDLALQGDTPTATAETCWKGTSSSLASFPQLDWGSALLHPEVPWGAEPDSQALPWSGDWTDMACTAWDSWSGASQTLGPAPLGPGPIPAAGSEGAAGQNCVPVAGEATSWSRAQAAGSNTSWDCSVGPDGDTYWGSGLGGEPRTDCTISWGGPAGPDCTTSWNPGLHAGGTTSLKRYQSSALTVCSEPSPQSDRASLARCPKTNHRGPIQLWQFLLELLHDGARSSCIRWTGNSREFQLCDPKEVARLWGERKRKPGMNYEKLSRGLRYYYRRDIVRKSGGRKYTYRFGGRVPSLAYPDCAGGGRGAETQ
Outline: as §1

ELF3 = target: T5, ELF3 (Homo sapiens, UniProt P78545 1-371); conditions: protein: recombinant; tags: N-terminal GST; dsDNA, one strand shown
T5 sequence: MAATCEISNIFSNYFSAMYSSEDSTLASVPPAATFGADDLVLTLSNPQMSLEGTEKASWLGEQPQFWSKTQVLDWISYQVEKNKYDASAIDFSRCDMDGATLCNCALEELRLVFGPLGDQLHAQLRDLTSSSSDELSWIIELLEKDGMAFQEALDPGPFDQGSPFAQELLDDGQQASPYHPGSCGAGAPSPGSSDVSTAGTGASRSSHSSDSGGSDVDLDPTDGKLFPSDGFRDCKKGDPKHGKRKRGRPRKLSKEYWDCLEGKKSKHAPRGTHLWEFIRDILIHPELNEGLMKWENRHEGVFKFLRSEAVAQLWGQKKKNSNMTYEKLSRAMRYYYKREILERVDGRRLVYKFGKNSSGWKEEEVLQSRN
Outline: as §1

CRX = CRX (Homo sapiens, UniProt O43186 1-299); conditions: protein: recombinant; tags: N-terminal GST; dsDNA, one strand shown
Outline: as §1

ETV1 = ETV1 (Homo sapiens, UniProt P50549 1-477); conditions: protein: recombinant; tags: N-terminal GST; dsDNA, one strand shown
Outline: as §1

ERF = target: T6, ERF (Homo sapiens, UniProt P50548 1-548); conditions: protein: recombinant; tags: N-terminal GST; dsDNA, one strand shown
T6 sequence: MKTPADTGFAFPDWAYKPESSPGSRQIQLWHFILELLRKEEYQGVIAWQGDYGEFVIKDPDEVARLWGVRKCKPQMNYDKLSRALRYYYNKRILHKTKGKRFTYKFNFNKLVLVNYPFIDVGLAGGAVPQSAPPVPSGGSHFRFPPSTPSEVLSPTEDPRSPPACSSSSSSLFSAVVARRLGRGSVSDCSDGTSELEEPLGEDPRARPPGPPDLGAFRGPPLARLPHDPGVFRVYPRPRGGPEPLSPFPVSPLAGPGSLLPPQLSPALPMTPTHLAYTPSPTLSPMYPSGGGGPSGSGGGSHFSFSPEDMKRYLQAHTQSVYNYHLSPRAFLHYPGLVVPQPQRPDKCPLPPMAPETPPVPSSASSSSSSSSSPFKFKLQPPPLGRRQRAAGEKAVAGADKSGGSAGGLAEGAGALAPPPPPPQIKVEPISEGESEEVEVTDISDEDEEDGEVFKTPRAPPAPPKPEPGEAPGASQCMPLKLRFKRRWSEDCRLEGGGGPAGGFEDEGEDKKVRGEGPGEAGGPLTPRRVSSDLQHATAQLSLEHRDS
Outline: as §1

ETV3L = target: T7, ETV3L (Homo sapiens, UniProt Q6ZN32 1-361); conditions: protein: recombinant; tags: N-terminal GST; dsDNA, one strand shown
T7 sequence: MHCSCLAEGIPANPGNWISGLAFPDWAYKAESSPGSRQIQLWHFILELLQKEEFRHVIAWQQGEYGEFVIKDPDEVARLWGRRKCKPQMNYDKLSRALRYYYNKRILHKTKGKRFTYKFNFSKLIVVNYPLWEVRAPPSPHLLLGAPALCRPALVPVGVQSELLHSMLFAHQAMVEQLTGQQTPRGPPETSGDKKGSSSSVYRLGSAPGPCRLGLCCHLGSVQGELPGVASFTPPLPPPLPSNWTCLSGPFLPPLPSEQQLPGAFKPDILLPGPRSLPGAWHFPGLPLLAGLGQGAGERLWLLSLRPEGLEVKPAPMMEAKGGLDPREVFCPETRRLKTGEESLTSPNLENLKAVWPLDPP
Outline: as §1

ETS2 = target: T8, ETS2 (Homo sapiens, UniProt P15036 1-469); conditions: protein: recombinant; tags: N-terminal GST; dsDNA, one strand shown
T8 sequence: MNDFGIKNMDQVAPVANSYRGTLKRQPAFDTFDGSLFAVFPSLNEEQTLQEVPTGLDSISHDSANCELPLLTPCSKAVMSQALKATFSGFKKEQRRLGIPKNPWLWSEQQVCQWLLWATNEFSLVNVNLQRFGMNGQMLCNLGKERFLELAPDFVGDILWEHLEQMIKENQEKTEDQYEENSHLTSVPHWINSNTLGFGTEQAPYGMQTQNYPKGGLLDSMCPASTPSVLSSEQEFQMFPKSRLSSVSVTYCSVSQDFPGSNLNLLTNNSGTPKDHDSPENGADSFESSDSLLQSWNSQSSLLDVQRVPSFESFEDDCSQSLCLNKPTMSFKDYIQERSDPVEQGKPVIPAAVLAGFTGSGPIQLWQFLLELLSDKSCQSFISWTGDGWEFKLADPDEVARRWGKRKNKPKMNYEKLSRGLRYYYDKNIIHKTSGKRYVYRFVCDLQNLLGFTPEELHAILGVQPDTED
Outline: as §1

SPDEF = target: T9, SPDEF (Homo sapiens, UniProt O95238 1-335); conditions: protein: recombinant; tags: N-terminal GST; dsDNA, one strand shown
T9 sequence: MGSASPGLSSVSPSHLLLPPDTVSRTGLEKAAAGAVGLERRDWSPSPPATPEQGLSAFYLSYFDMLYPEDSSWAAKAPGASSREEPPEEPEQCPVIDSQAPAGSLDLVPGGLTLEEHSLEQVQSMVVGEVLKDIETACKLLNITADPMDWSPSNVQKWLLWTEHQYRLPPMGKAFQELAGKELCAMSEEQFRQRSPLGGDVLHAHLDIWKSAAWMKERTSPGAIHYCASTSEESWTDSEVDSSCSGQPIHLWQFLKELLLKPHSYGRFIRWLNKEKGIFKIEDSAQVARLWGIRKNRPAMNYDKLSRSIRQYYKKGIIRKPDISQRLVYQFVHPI
Outline: as §1

ETV7 = target: T10, ETV7 (Homo sapiens, UniProt Q9Y603 1-341); conditions: protein: recombinant; tags: N-terminal GST; dsDNA, one strand shown
T10 sequence: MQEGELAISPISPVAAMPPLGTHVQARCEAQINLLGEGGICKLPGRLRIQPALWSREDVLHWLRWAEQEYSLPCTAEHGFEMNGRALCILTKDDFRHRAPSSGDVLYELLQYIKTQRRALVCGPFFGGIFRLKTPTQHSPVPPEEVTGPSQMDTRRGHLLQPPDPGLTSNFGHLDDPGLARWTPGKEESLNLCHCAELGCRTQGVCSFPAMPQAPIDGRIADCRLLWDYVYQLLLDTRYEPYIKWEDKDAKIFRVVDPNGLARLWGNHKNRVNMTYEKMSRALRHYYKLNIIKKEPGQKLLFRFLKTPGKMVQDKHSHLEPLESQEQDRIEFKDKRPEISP
Outline: as §1

ELF5 = target: T11, ELF5 (Homo sapiens, UniProt Q9UKW6-2 1-255); conditions: protein: recombinant; tags: N-terminal GST; dsDNA, one strand shown
T11 sequence: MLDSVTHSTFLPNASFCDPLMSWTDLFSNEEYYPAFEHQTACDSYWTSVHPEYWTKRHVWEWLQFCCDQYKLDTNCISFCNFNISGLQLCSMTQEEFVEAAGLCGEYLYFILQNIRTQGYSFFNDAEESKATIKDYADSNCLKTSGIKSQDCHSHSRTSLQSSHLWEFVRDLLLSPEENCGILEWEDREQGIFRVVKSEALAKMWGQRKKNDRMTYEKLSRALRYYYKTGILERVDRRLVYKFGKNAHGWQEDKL
Outline: as §1

ETV3 = target: T12, ETV3 (Homo sapiens, UniProt P41162-2 1-143); conditions: protein: recombinant; tags: N-terminal GST; dsDNA, one strand shown
T12 sequence: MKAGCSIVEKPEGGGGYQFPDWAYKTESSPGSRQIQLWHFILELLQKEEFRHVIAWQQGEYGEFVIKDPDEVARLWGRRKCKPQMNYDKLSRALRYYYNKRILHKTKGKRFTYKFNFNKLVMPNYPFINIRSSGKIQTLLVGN
Outline: as §1

ETV6 = ETV6 (Homo sapiens, UniProt P41212 1-452); conditions: protein: recombinant; tags: N-terminal GST; dsDNA, one strand shown
Outline: as §1

CRX, sequence (O43186 whole entry): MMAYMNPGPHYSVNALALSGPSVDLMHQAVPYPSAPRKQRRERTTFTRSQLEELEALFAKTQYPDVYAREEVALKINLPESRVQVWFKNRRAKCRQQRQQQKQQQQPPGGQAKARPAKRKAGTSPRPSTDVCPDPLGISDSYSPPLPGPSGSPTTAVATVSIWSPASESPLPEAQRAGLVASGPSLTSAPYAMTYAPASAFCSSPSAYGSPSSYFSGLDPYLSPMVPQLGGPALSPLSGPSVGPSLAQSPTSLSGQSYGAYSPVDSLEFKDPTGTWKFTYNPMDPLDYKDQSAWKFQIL
HSF1, sequence (Q00613 whole entry): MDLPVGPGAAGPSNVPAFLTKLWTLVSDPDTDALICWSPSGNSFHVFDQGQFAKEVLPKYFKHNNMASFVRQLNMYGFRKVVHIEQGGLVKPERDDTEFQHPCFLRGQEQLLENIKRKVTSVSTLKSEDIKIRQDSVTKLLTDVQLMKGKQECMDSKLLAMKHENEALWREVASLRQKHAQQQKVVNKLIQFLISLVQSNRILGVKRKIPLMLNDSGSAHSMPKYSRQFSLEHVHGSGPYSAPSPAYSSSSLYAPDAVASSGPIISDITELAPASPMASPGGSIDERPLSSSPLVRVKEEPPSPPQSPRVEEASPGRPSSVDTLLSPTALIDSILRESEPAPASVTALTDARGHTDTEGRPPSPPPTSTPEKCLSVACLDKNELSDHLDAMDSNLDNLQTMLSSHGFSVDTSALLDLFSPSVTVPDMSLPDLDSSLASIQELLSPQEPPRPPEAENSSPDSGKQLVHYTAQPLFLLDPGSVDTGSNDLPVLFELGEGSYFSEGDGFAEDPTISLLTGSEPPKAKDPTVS
ETV6, sequence (P41212 whole entry): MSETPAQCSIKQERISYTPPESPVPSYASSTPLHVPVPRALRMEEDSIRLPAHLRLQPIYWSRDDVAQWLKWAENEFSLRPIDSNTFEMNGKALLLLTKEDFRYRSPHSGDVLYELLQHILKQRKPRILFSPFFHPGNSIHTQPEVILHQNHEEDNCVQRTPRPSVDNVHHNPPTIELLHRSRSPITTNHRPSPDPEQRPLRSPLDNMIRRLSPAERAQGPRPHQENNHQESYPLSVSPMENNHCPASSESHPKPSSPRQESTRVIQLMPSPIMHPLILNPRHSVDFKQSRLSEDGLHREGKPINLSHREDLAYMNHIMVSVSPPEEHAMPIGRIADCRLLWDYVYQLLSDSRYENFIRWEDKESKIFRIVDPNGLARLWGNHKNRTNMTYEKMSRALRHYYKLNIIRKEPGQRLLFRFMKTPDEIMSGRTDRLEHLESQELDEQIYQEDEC
ELF4, sequence (Q99607 whole entry): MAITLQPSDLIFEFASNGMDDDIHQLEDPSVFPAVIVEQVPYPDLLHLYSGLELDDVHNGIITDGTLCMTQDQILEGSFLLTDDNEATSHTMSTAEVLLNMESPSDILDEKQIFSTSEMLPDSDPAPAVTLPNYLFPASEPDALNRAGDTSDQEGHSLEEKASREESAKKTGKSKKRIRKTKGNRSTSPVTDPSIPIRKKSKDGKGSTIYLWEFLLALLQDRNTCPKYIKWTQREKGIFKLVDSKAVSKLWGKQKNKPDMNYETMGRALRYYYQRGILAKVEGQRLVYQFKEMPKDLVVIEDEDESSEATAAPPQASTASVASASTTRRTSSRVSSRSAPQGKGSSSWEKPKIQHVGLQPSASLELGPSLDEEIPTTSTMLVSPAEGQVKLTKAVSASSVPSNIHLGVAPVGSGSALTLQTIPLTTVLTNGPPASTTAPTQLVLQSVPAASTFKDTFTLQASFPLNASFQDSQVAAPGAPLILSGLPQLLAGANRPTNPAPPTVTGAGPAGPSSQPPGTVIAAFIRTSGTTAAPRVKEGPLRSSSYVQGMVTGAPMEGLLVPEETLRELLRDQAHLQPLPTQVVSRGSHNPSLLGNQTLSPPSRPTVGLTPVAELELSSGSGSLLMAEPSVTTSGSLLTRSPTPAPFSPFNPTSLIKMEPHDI
ETV5, sequence (P41161 whole entry): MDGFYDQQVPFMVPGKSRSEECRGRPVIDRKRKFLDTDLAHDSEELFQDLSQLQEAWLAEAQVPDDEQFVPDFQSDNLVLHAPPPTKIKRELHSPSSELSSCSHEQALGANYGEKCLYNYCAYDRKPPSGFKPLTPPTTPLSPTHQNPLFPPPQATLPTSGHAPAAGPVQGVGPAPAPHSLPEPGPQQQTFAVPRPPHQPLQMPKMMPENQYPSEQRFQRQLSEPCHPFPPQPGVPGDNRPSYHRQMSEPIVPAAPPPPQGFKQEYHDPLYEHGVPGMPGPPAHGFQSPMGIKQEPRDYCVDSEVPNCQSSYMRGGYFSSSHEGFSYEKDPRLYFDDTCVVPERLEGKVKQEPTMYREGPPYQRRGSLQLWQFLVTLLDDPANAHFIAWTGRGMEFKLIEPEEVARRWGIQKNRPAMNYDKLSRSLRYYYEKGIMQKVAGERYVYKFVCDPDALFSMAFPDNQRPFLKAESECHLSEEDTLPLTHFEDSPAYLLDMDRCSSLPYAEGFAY
ETV1, sequence (P50549 whole entry): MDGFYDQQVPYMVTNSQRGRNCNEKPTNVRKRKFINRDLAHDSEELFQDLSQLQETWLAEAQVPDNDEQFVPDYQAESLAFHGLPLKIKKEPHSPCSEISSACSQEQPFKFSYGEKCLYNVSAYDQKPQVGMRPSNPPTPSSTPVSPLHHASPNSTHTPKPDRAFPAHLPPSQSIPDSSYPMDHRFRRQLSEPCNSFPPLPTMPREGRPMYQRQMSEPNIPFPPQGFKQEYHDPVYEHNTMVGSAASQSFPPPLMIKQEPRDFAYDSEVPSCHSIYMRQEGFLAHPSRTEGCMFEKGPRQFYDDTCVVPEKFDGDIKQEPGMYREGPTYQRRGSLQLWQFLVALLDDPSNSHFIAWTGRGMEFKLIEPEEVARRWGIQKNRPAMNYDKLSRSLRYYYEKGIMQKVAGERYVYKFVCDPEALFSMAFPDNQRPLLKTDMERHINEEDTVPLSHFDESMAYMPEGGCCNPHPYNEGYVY

Q: What does the source list for TGCGCT?
A: binding signal (FEV): 1.25 fold enrichment (6-mer frequency, TF over GST control); binding signal (ETV5): 1.28 fold enrichment (6-mer frequency, TF over GST control); binding signal (HSF1): 1.07 fold enrichment (6-mer frequency, TF over GST control); binding signal (SPIC): 1.24 fold enrichment (6-mer frequency, TF over GST control); binding signal (ELF4): 1.19 fold enrichment (6-mer frequency, TF over GST control); binding signal (ELK4): 1.46 fold enrichment (6-mer frequency, TF over GST control); binding signal (ETV2): 1.35 fold enrichment (6-mer frequency, TF over GST control); binding signal (ELF3): 1.04 fold enrichment (6-mer frequency, TF over GST control); binding signal (CRX): 1.2 fold enrichment (6-mer frequency, TF over GST control); binding signal (ETV1): 1.17 fold enrichment (6-mer frequency, TF over GST control); binding signal (ERF): 1.33 fold enrichment (6-mer frequency, TF over GST control); binding signal (ETV3L): 1.21 fold enrichment (6-mer frequency, TF over GST control); binding signal (ETS2): 1.43 fold enrichment (6-mer frequency, TF over GST control); binding signal (SPDEF): 1.19 fold enrichment (6-mer frequency, TF over GST control); binding signal (ETV7): 1.17 fold enrichment (6-mer frequency, TF over GST control); binding signal (ELF5): 1.15 fold enrichment (6-mer frequency, TF over GST control); binding signal (ETV3): 1.24 fold enrichment (6-mer frequency, TF over GST control); binding signal (ETV6): 1.24 fold enrichment (6-mer frequency, TF over GST control)
